Screening data deposited in PubChem by National Center for Advancing Translational Sciences (NCATS).
3T3 cytotox – NIH 3T3 cell cytotoxicity | NIH 3T3 viability, CellTiter-Glo ATP luminescence, 48-72 h | Potency, µM (series often up to 96.7 µM), inactives show at the highest dose activity change, negative = cytotoxicity, most hits filed as inhibitors | 94,000 compounds, 4.3% hits | AID 1345082; also: % is scaled to controls: 0 for no effect and ±100 for the full control effect; nearly all actives have a fitted effect of over 55% in size
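Luminescent ATP readout (CellTiter-Glo, 10 min RT) after 48 or 72 hr compound exposure of NIH 3T3 cells seeded at 400 cells/well in 1536-well format; quantitative HTS.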
GPT2 inh – GPT2 alanine aminotransferase inhibition | Q8TD30 | Recombinant GPT2, coupled pyruvate oxidase/HRP Amplex Red fluorescence | Potency, µM (top dose mostly 57.7 µM), without a hit: at the highest dose activity change, negative = inhibition, most hits filed as inhibitors | 100,000 compounds, 0.25% hits | AID 1671188; also: % is scaled to controls: 0 for no effect and ±100 for the full control effect; nearly all actives have a fitted effect of over 60% in size
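Inhibition is scored from Amplex Red fluorescence generated when pyruvate oxidase and HRP act on pyruvate released by GPT2. Reactions contain 10ng/uL enzyme, 250uM a-KG and 2mM L-alanine and run 30 min at room temperature.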
hNpr1 antagonist – antagonists of human natriuretic peptide receptor Npr1. P16066. HEK293 hNpr1 GloSensor cGMP, ANP-stimulated luminescence. Potency, µM (titrated, usually from 46.3 µM), for the others: at the top dose activity change, negative = inhibition, usual class: inhibitors. 76,000 compounds, 1.6% hits. AID 1347048; calls by dose curve; also: % is scaled to controls: 0 for no effect and ±100 for the full control effect; nearly all actives have a fitted effect of over 60% in size
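HEK293 cells stably expressing human Npr1 and cGMP GloSensor pGS-40F, loaded 2 h with 2% GloSensor reagent, given compound 30 min at room temperature. Luminescence read before and 20 min after 0.1 nM hNppA.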
HEK cytotox – HEK 293 cell cytotoxicity | HEK 293 viability, ATP luminescence (CellTiter-Glo), 48-72 h | 94,000 compounds, 6.6% hits | Potency, µM (highest dose often 115 µM), for the others: top-dose activity change, negative = cytotoxicity, hits mostly inhibitors; also: % is scaled to controls: 0 for no effect and ±100 for the full control effect; nearly all actives have a fitted effect of over 60% in size
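Luminescence from cellular ATP, measured with CellTiter-Glo, indicates HEK 293 viability. Cells plated at 250 cells/well are treated with compound for 48 or 72 hr at 37 degree Celsius before reagent addition.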
FLuc inh-1 – blocks purified firefly luciferase enzyme activity. P08659. purified P. pyralis luciferase, luminescence, biochemical. Potency, µM (doses to about 115 µM), most hits filed as inhibitors. 76,000 compounds, 2.5% hits. AID 1347043; also: % is scaled to controls: 0 for no effect and ±100 for the full control effect; nearly all actives have a fitted effect of over 65% in size
Target sequence (P08659 whole entry, looked up): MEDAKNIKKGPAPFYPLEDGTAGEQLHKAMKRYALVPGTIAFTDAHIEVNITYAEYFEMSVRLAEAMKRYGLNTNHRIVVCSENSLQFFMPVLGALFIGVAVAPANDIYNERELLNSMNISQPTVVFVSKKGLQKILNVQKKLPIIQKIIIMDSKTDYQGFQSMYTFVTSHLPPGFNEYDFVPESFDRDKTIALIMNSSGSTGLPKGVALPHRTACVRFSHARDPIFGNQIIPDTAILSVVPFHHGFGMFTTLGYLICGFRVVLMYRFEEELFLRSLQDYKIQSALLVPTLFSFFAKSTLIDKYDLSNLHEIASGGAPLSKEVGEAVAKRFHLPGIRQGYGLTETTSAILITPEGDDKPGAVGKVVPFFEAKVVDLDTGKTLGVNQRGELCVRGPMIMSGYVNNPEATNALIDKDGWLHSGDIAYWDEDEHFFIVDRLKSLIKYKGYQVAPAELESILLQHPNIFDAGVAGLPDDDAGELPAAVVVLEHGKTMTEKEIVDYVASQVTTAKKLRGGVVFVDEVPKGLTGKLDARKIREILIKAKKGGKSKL
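Purified P. pyralis luciferase (10nM final) in 50mM Tris acetate pH 7.5, 10mM Mg acetate, 0.01% Tween-20, 0.05% BSA with 10uM D-luciferin and 10uM ATP. Compounds titrated qHTS. Luminescence imaged on CCD.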
FLuc SDR no ATP – binders stabilizing firefly luciferase, without ATP; Potency, µM (doses to about 32.7 µM), for inactives: at the top dose activation (signal gain), most hits filed as activators; Purified FLuc-C-HiBiT, Nano-Glo HiBiT luminescence, no ATP; AID 1963318; shares compounds with FLuc inh-1; 1,300 compounds, 7.8% hits; also: nearly all actives have a fitted effect of over 55% in size
FLuc SDR ATP – binders stabilizing firefly luciferase, plus ATP; shares compounds with FLuc inh-1; purified FLuc-C-HiBiT + ATP, HiBiT complementation luminescence; Potency, µM (series often up to 32.7 µM), without a hit: at the top dose activation (gain of signal), usual class: activators; 1,300 compounds, 8.7% hits;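 also: signal reports ligand binding via conformational change of the enzyme rather than luciferase catalysis; % of control where 0% means no effect; nearly all actives have a fitted effect of over 55% in size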
FLuc inh-2 – blocks firefly luciferase enzymatic activity | AID 1963320 | Potency, µM (titrated, usually from 32.7 µM), for the others: at the top dose activity change, negative = inhibition, most hits filed as inhibitors | purified FLuc-C-HiBiT enzyme, luciferin luminescence | 1,300 compounds, 42% hits | shares compounds with FLuc inh-1; also: % is scaled to controls: 0 for no effect and ±100 for the full control effect; nearly all actives have a fitted effect of over 70% in size
Numbers without * were called inactive; i = inactive; ? = inconclusive; . = no result shown; [ ] = dose if it differs, or a comment. An excerpt weighted towards active compounds, which were near 10% of everything screened. Unless noted, calls follow the shape of the dose curve; as a rule, active = well fitted curve in the direction sought with a large enough effect; inconclusive = small, poorly fitted or top-dose-only effect, or another doubt; inactive = no such curve, though single readings can be large; an effect the other way counts as inactive or inconclusive. Potency is read from the fitted curve at half-maximal effect.

SMILES	3T3 cytotox	GPT2 inh	hNpr1 antagonist	HEK cytotox	FLuc inh-1	FLuc SDR no ATP	FLuc SDR ATP	FLuc inh-2
O=C(O)CCC1CCN(c2cc(NC3CC3)ncn2)CC1	-11.9%	i	-0.4%	5.3%	5.01µM*	15.6%	3.94µM*	3.13µM*
CCc1ccccc1Nc1nc(-c2cccc(OC)c2OC)no1	?	i	-19.8%	?	14.1µM*	21.1%	13.5%	?
CCOc1cccc(CNC(=O)C2CCN(C(=O)c3ncn4c3COC(c3ccccc3)C4)CC2)c1 (stereo unspecified)	-2.0%	5.0%	-11.8%	12.6%	14.1µM*	16.5%	?	?
O=C(Nc1ccc(Oc2ccccc2)cc1)N[C@H]1CO[C@H]2[C@@H]1OC[C@H]2OC(=O)Nc1cccc(C(F)(F)F)c1	-34.5%	-9.5%	-14.7%	-32.1%	i	.	.	.
Cc1noc2c(-c3cnn(C)c3)cc(-c3cccs3)nc12	?	?	-4.8%[70.6 µM]	?	i	.	.	.
COc1ccc(-c2cc(N3CCCC(NC(=O)c4cccc(OC)c4)C3)n[nH]2)cc1 (stereo unspecified)	?	?	-24.8%	25.1µM*	7.08µM*	18.4%	16.4%	?
CSCC(=O)Nc1nc2c(s1)C[C@]1(C)CC[C@@H]3[C@H](OC(=O)[C@H]3C)[C@H]1[C@@H]2C	100µM*	i	7.08µM*	35.5µM*	0.891µM*	?	?	4.53µM*
O=C(NCc1ccccc1F)C1CCN(C(=O)c2ncn3c2COC(c2ccccc2)C3)CC1 (stereo unspecified)	-1.4%	i	-0.1%	5.0%	10µM*	14.9%	?	3.51µM*
Cc1nnc(-c2cc(-c3ccsc3)ccn2)n1-c1ccccc1	?	i	-8.1%[70.6 µM]	?	i	.	.	.
CC(=O)Nc1ccc(CN(C)Cc2cccn2C)cc1	-6.6%[138 µM]	i	18.5%[70.6 µM]	-4.3%[172 µM]	i	.	.	.
Clc1cccc(-n2ncc3c(N4CCCCC4)ncnc32)c1	.	.	.	.	.	6.24µM*	?	0.989µM*
CCC(CC)COC(=O)[C@H](C)N[P@](=O)(OC[C@H]1O[C@@](C#N)(c2ccc3c(N)ncnn23)[C@H](O)[C@@H]1O)Oc1ccccc1	.	.	.	.	.	6.7%	4.7%	-6.1%
O=C(Nc1ccc([C@@H](O)[C@H]2COCC(=O)N2CCCc2ccccc2)cc1)c1cnccn1	?	-2.9%	1.2%	?	i	.	.	.
CCCc1noc(-c2ccn3c(CNC(=O)c4ccc5ccccc5n4)nnc3c2)n1	-19.9%	i	10.5%	-6.0%	i	.	.	.
Cc1noc(C)c1Cn1cc2c3c(cccc31)[C@H](CC(C)C)N[C@H](C(=O)N1CCOCC1)C2	-20.6%	-2.5%	0.3%	?	i	.	.	.
Cc1ccc(-c2cc3c(=O)n(CCNC(=O)c4ccco4)ccn3n2)c(C)c1	?	i	-11.9%	?	8.91µM*	22.1%	15.4%	?
O=C(NCc1ccncc1)C1CCN(C(=O)c2ncn3c2COC(c2ccccc2)C3)CC1 (stereo unspecified)	-14.4%	-0.9%	?	-1.8%	2.82µM*	20.3%	0.881µM*	1.76µM*
O=C(NCc1ccc(F)cc1)C1CCN(C(=O)c2ncn3c2COC(c2ccccc2)C3)CC1 (stereo unspecified)	-12.8%	i	-0.2%	-6.5%	14.1µM*	15.6%	?	5.56µM*
O=C(NCc1cc(F)ccc1F)C1CCN(C(=O)c2ncn3c2COC(c2ccccc2)C3)CC1 (stereo unspecified)	-7.2%	?	-16.0%	-10.1%	2.24µM*	9.5%	?	3.13µM*
O=C(NCc1ccc(Cl)cc1)C1CCN(C(=O)c2ncn3c2COC(c2ccccc2)C3)CC1 (stereo unspecified)	-7.2%	?	-23.2%	-17.1%	8.91µM*	14.5%	?	3.94µM*
Cc1cccc(CC(=O)N2CCC(Cc3nc(-c4cnccn4)no3)CC2)c1	-11.5%	i	1.2%	9.9%	i	.	.	.
Cc1nc(=O)[nH]c(C)c1CCC(=O)N[C@H](c1ccccn1)C1CC(O)C1 (stereo partly specified)	-14.1%	i	-2.3%	-5.0%	i	.	.	.
c1coc(-c2nc3nccc(-c4ccc5c(c4)OCCCO5)n3n2)c1	?	i	?	?	1.26µM*	?	?	1.76µM*
Cc1ccc(C(=O)N2CCN(c3cc(-c4ccccc4)[nH]n3)CC2)cc1	?	1.4%	?	?	i	.	.	.
O=C1CC2(CCN(C(=O)[C@@H]3CCCN3)CC2)CN1Cc1ccc(F)c(F)c1	-13.7%	i	1.4%	-12.6%	i	.	.	.
SMILES	3T3 cytotox	GPT2 inh	hNpr1 antagonist	HEK cytotox	FLuc inh-1	FLuc SDR no ATP	FLuc SDR ATP	FLuc inh-2
C=CCN(C)C(=O)[C@@H](C)C1CC[C@@]2(C)Cc3sc(NC(=O)CN(C)C)nc3[C@@H](C)[C@@H]2[C@H]1O (stereo partly specified)	-27.3%	3.1%	-18.9%	-21.3%	12.6µM*	12.6%	13.5%	-13.3%
O=C(NCCC1CCN(C(=O)Nc2cccc(F)c2)CC1)c1cccs1	-16.7%	-18.2%	0.2%	-22.1%	i	.	.	.
Cc1ccccc1N1CCN(C(=O)c2noc(-c3ccc[nH]c3=O)n2)CC1	-4.8%	i	3.3%	2.2%	i	.	.	.
COc1cccc(-c2cc(C(=O)NCc3nc(-c4ccccc4)n[nH]3)[nH]n2)c1	?	-2.0%	2.3%	?	14.1µM*	18.7%	10.8%	?
CC(Cn1cccn1)Nc1ccc(-c2nc(-c3ccccc3F)no2)cn1 (stereo unspecified)	?	-5.5%	?	44.7µM*	3.55µM*	15.0%	?	9.89µM*
Oc1cc(-c2nc3ccccc3s2)cc2c1OCCN(Cc1cccn1-c1nccs1)C2	.	.	.	.	.	15.7%	9.0%	-4.8%
COc1ccc(Cn2c(C3CCN(C(=O)COc4ccccc4)CC3)n[nH]c2=O)cc1	?	1.3%	-4.6%	-6.4%	i	.	.	.
O=c1oc2c(CN3CCCC3)c(O)ccc2cc1-c1ccccc1	.	.	.	.	.	12.5%	11.6%	-4.2%
O=C(c1ccncc1)N1CCC(Oc2ccc(-c3noc(-c4ccccc4)n3)cc2)C1 (stereo unspecified)	?	i	14.1µM*	?	14.1µM*	16.1%	13.8%	?
O=C(O)c1cccc(-c2noc(-c3ccc(Cl)cc3)n2)c1	.	.	.	.	.	2.79µM*	0.005µM*	0.0022µM*
O=C1NCc2ccccc2CC12CCCN2Cc1cccc(Cl)c1 (stereo unspecified)	?	i	.	?	.	.	.	.
Cc1ccc(C)c(N2CCN(C(=O)C3CCN(c4nc(-c5ccc(C(C)C)cc5)no4)CC3)CC2)c1	.	.	.	.	.	21.9%	?	?
